Unmarked numbers belong to inactive results.

We go through 34 molecules from the supplement of paper PMC4206461.

In one test the test system is Pseudomonas aeruginosa PA14 dppA1-A5 penta mutant + pBBR5.DppA1 (PA14_58350). The test can be described thus: respiration area under curve with compound as sole nitrogen source, 24 h (OmniLog AUC (arbitrary units)); higher = more respiration / better utilisation as nitrogen source, active = 2000 or more. As to the method:
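Biolog Phenotype MicroArray plates PM6-PM8: each di/tripeptide is the sole nitrogen source. Tetrazolium reduction was read in the OmniLog for 24 h at 37°C and summarised as area under the respiration curve (arbitrary units). Values below 2000 count as no respiration. Strain is the SBP penta mutant complemented with DppA1 on a plasmid under its native promoter. Lys/His/Cys peptides are excluded.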
For `NCC(=O)N[C@@H](CC(N)=O)C(=O)O` (plate: PM8), the “respiration area under curve” value is 14300 (active).
On the same count and under the same terms, with `CC[C@H](C)[C@H](N)C(=O)N[C@@H](CO)C(=O)O` (plate: PM6) the figure was 3970 (active); with `CC[C@H](C)[C@H](NC(=O)[C@@H](N)C(C)C)C(=O)O` (plate: PM7), 6870 (active).

The subject of another test is Pseudomonas aeruginosa PA14 dppBCDF deletion mutant. The test can be described thus: respiration area under curve with compound as sole nitrogen source, 24 h (OmniLog AUC (arbitrary units)); higher = more respiration / better utilisation as nitrogen source, active = 2000 or more; extreme values may be limits of the assay. The procedure: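 Biolog Phenotype MicroArray plates PM6-PM8: each di/tripeptide is the sole nitrogen source. Tetrazolium reduction was read in the OmniLog every 15 min for 24 h at 37°C and summarised as area under the respiration curve (arbitrary units). Values below 2000 count as no respiration. Strain is the dipeptide ABC transporter deletion mutant.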
Turning to `C[C@@H](O)[C@H](N)C(=O)N[C@@H](Cc1ccccc1)C(=O)O` (plate: PM8), the “respiration area under curve” value was 274.
Same read-out and setting: next, `N[C@@H](CCC(=O)O)C(=O)N[C@@H](Cc1ccc(O)cc1)C(=O)O` (plate: PM6): 44.
On to `CC(C)C[C@H](NC(=O)[C@@H](N)CO)C(=O)O` (plate: PM7), for which the “respiration area under curve” value was 3310 (active).
Same read-out and setting: with `C[C@H](N)C(=O)N[C@@H](CCCN=C(N)N)C(=O)O` (plate: PM6) the figure was 9770 (active); with `CC(C)[C@H](NC(=O)[C@@H](N)Cc1ccc(O)cc1)C(=O)O` (plate: PM8), 5040 (active).
Still for that read-out and setting: with `NC(N)=NCCC[C@H](NC(=O)[C@@H]1CCCN1)C(=O)O` (plate: PM8) the figure was 7840 (active); with `NCC(=O)N[C@@H](CC(N)=O)C(=O)O` (plate: PM8), 13800 (active); with `CC(C)[C@H](NC(=O)[C@@H](N)Cc1ccccc1)C(=O)O` (plate: PM8), 3510 (active).
The same measure, in the same setting: next, `NC(=O)CC[C@H](NC(=O)[C@@H](N)CCCN=C(N)N)C(=O)O` (plate: PM6): 9270 (active).
As for `CC[C@H](C)[C@H](N)C(=O)N[C@@H](CCSC)C(=O)O` (plate: PM6), the “respiration area under curve” value is 0.
Still for that read-out and setting: next, `C[C@H](N)C(=O)N[C@@H](C)C(=O)N[C@@H](C)C(=O)O` (plate: PM8): 6480 (active); `CC(C)C[C@H](NC(=O)CN)C(=O)O` (plate: PM6): 0; `CSCC[C@H](NC(=O)[C@@H](N)CO)C(=O)O` (plate: PM7): 88.8.
The same measure, in the same setting: next, `C[C@@H](O)[C@H](N)C(=O)N[C@@H](CO)C(=O)O` (plate: PM8): 0.
Consider `CC[C@H](C)[C@H](N)C(=O)N[C@@H](CO)C(=O)O` (plate: PM6), for which the “respiration area under curve” value is 156.
Still for that read-out and setting: next, `NCC(=O)N[C@@H](Cc1ccccc1)C(=O)N[C@@H](Cc1ccccc1)C(=O)O` (plate: PM8): 1840; `CC[C@H](C)[C@H](NC(=O)[C@@H](N)C(C)C)C(=O)O` (plate: PM7): 842.
On the same count and under the same terms, next, `N[C@@H](Cc1ccccc1)C(=O)N[C@@H](Cc1c[nH]c2ccccc12)C(=O)O` (plate: PM7): 85; `CSCC[C@H](N)C(=O)N[C@@H](CC(C)C)C(=O)O` (plate: PM7): 247.
Same read-out and setting: with `N[C@@H](CO)C(=O)N[C@@H](Cc1ccc(O)cc1)C(=O)O` (plate: PM7) the figure was 1890.
Turning to `NCC(=O)N[C@H](CC(=O)O)C(=O)O` (plate: PM8), the “respiration area under curve” value was 0.
Same read-out and setting: next, `CC(C)C[C@H](NC(=O)[C@@H](N)C(C)C)C(=O)O` (plate: PM7): 3160 (active); `CC[C@H](C)[C@H](N)C(=O)N[C@@H](Cc1ccccc1)C(=O)O` (plate: PM6): 52.2.
Still for that read-out and setting: with `N[C@@H](CC(=O)O)C(=O)N[C@@H](Cc1ccccc1)C(=O)O` (plate: PM6) the figure was 15.5; with `N[C@@H](Cc1c[nH]c2ccccc12)C(=O)N[C@@H](CC(=O)O)C(=O)O` (plate: PM7), 0; with `N[C@@H](CC(=O)O)C(=O)N[C@@H](CCC(=O)O)C(=O)O` (plate: PM6), 0.
The same measure, in the same setting: with `N[C@@H](CC(=O)O)C(=O)N[C@@H](Cc1c[nH]c2ccccc12)C(=O)O` (plate: PM6) the figure was 1260; with `CSCC[C@H](N)C(=O)N[C@@H](CC(=O)O)C(=O)O` (plate: PM7), 1590.
Turning to `CSCC[C@H](NC(=O)[C@@H](N)CCCN=C(N)N)C(=O)O` (plate: PM6), the “respiration area under curve” value was 9400 (active).
Consider `C[C@H](NC(=O)[C@@H](N)CO)C(=O)O` (plate: PM7), for which the “respiration area under curve” value was 2670 (active).
The same measure, in the same setting: next, `CC(C)C(NC(=O)C1CCCN1)C(=O)O` (configuration not stated) (plate: PM8): 134; `CCC(C)C(N)C(=O)NC(CC(N)=O)C(=O)O` (configuration not stated) (plate: PM8): 488; `CC[C@H](C)[C@H](N)C(=O)N[C@H](C(=O)O)[C@@H](C)CC` (plate: PM6): 0.
Same read-out and setting: with `NCC(=O)N[C@@H](Cc1c[nH]c2ccccc12)C(=O)O` (plate: PM6) the figure was 0.
